Screening results from PubChem.
Shown are actives, neighbours in structure and some others; about 6.3% of the full set was active somewhere.
TIM10 inh: growth inhibitors of isogenic TIM10 control yeast, primary screen, counter-screen for tim10-1 yeast inhibitor project, luminescence, uHTS; 330,000 compounds, 1.4% hits; S. cerevisiae TIM10 strain growth, BacTiter-Glo luminescence, 24 h; inhibition, % at 10 µM;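 active = inhibition of 40% or more at the single tested concentration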;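 also: wild-type TIM10 isogenic control strain grown at permissive 25 °C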
MPTP inh: mitochondrial permeability transition pore inhibitors, primary screen, biochemical, isolated mouse mitochondria, absorbance. inhibition, % at 10 µM. AID 602449, 2012. Ca2+ swelling absorbance, 30 min. 360,000 compounds, 1.4% hits;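 active = inhibition of 50% or more, scaled per plate between neutral and stimulator controls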
Mdm2-MdmX inh: inhibitors of human Mdm2-MdmX association, primary screen, cell-based, luminescence, split luciferase, SaOS-2, uHTS | Protein Mdm4 (Homo sapiens) + E3 ubiquitin-protein ligase Mdm2 (Homo sapiens), … | SaOS-2 split-luciferase Mdm2/MdmX complementation | inhibition, % at 8 µM | 330,000 compounds, 3% hits | AID 485346, 2010;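 active = inhibition of at least 50% at 8 µM in the primary screen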
Target sequence (O15151 whole entry, looked up): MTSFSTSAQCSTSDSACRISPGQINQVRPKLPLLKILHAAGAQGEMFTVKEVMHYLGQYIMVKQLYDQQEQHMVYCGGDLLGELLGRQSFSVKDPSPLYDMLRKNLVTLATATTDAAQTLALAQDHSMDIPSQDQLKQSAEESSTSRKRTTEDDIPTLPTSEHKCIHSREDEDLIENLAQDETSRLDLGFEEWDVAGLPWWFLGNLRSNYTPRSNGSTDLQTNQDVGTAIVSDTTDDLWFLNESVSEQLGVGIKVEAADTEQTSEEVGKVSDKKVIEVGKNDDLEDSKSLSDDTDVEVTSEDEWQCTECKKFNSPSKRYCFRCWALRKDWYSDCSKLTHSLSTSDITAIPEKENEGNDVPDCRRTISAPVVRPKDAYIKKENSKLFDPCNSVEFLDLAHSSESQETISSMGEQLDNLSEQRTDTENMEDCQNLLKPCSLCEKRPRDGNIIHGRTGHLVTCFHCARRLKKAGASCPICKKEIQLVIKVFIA
Target sequence (Q00987 whole entry, looked up): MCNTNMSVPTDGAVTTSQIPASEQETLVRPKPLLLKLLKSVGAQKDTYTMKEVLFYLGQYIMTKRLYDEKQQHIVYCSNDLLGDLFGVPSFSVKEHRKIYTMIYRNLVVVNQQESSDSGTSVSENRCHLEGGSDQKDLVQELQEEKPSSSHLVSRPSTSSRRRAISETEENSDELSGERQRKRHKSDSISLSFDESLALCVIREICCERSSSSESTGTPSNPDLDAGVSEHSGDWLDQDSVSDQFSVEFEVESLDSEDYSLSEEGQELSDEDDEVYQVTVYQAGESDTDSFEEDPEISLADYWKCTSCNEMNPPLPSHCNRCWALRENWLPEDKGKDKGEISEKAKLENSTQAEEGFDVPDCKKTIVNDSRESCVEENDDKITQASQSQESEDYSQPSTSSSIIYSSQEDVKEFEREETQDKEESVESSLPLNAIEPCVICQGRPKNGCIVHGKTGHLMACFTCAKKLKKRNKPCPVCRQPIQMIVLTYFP
tim23-1 inh: growth inhibitors of tim23-1 mutant yeast, primary screen, luminescence, uHTS | S. cerevisiae tim23-1 growth, BacTiter-Glo luminescence, 24 h | inhibition, % at 20 µM | AID 463212, 2010 | 330,000 compounds, 1.3% hits;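 active = growth inhibition of the mutant yeast at or above 50%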;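 also: temperature-sensitive mutant grown at 25 °C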
tim10-1 inh: growth inhibitors of tim10-1 mutant yeast, primary screen, luminescence, uHTS; S. cerevisiae tim10-1 ts strain growth, BacTiter-Glo, 24 h; inhibition, % at 20 µM; 330,000 compounds, 2.2% hits;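 active = inhibition of at least 40%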;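 also: mutant grown at 25 °C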
tim10-1 confirm: growth inhibitors of tim10-1 mutant yeast, confirmation, single concentration, luminescence, S. cerevisiae | shares compounds with tim10-1 inh | S. cerevisiae tim10-1 ts strain growth, BacTiter-Glo, 24 h | inhibition, % at 20 µM | 7,400 compounds, 56% hits | AID 463213, 2010;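 active = inhibition of yeast growth at or above a set limit in either of two repeat tests at 20 µM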;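 also: tim10-1 mutant grown at permissive 25 °C to find synthetic lethal compounds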
Each line names hits and unclear results; the compound was inactive in the other large screens (follow-up assays come after a bar, where shown).

COc1ccc(-c2nc(NC(=O)c3c(C)noc3C)sc2C)cc1	none
Cc1nn(-c2ccccc2)c(Cl)c1/C=N/NS(=O)(=O)c1ccc(Br)cc1	tim10-1 inh 42 | tim10-1 confirm inactive
CCCC(=O)C1=C(O)C(C(=O)OC)C(C)(C)CC1=Nc1ccc(N)cc1 (stereo unspecified)	tim10-1 inh 42 | tim10-1 confirm inactive
Oc1ccc(Oc2ncc(Cl)cc2Cl)cc1	tim10-1 inh 40 | tim10-1 confirm 34
COc1ccc(OC)c(NS(=O)(=O)c2ccc3[nH]c(=O)[nH]c3c2)c1	none (no result: TIM10 inh, Mdm2-MdmX inh, tim23-1 inh, tim10-1 inh)
CCCCc1ccc(/C=C2\C(=O)ON=C2c2ccccc2)s1	tim10-1 inh 40 | tim10-1 confirm inactive
Cc1ccc(CSc2ncn(-c3ccccc3)n2)cc1	none
COC(=O)C(=Cc1ccccc1[N+](=O)[O-])C(=O)OC	tim10-1 inh 44 | tim10-1 confirm inactive
COc1cc(SC)ccc1C(=O)NNC(=O)c1cc(C)oc1C	tim10-1 inh 53 | tim10-1 confirm inactive
COCCNC(=S)N1CCN(c2nc(-c3ccccc3)cs2)CC1	tim10-1 inh 41 | tim10-1 confirm 32
COCCNC(=O)c1cc2c(s1)-c1ccc(Cl)cc1SC2	tim10-1 inh 42.0 | tim10-1 confirm 40.8
CC(C)(C)n1nnnc1C(c1ccccc1F)N(Cc1ccco1)CC1CCCO1 (stereo unspecified)	tim10-1 inh 41 | tim10-1 confirm inactive
COc1ccc(S(=O)(=O)N2CCC(C(=O)N[C@@H](C)C(=O)NCc3cccnc3)CC2)cc1	none (no result: TIM10 inh, Mdm2-MdmX inh, tim23-1 inh, tim10-1 inh)
O=C(c1cc2cc(F)ccc2[nH]1)N1CCN(Cc2ccc3c(c2)OCO3)CC1	tim10-1 inh 44 | tim10-1 confirm inactive
CCN(C(=O)c1cccc(S(=O)(=O)N(C)C)c1)C12CC3CC(CC(C3)C1)C2	tim10-1 inh 41 | tim10-1 confirm inactive
CN1C[C@@H]2C(c3ccccc3)C3(c4ccccc4)CC2(C3)[C@H]1c1ccccc1 (stereo partly specified)	tim10-1 inh 52 | tim10-1 confirm 32
CN1CC(c2ccc(C#N)cc2)C2(COc3ccccc3C2=O)C12C(=O)Nc1ccccc12 (stereo unspecified)	tim10-1 inh 40 | tim10-1 confirm 40
Cc1ccc(S(=O)(=O)N2CCOCC2)cc1NC(=O)CN(C)CC(=O)Nc1cccc(F)c1	none (no result: TIM10 inh, Mdm2-MdmX inh, tim23-1 inh, tim10-1 inh)
COc1ccc(CCCNC(=O)C2Cc3c(-c4cccc(NC(C)=O)c4)ccnc3O2)cc1 (stereo unspecified)	none (no result: TIM10 inh, Mdm2-MdmX inh, tim23-1 inh, tim10-1 inh)
COc1cccc(NC(=O)C2C3CCC4C(CCC32)C4(Cl)Cl)c1 (stereo unspecified)	tim10-1 inh 42 | tim10-1 confirm inactive
Oc1c(CN2CCCC(C(F)(F)F)C2)cc(Cl)c2ccccc12 (stereo unspecified)	tim10-1 inh 42.0 | tim10-1 confirm inactive
O=C(Nc1ccc(Cl)cc1)Nc1cccc(C(=O)O)c1	none
Cc1nc(N2CCN(C(=O)c3ccco3)CC2)c(C#N)c2c1CCCC2	none
C[C@@H]1CN([C@@H](C)CO)C(=O)c2cc(Br)cnc2O[C@@H]1CN(C)Cc1cncnc1	none (no result: TIM10 inh, Mdm2-MdmX inh, tim23-1 inh, tim10-1 inh)
N#Cc1c(N)nc(SCC(=O)C23CC4CC(CC(C4)C2)C3)c(C#N)c1-c1ccc(Cl)cc1	tim10-1 inh 45 | tim10-1 confirm 43
COc1ccc(/C=C/C(=O)Oc2ccc(C)c(C)c2)cc1OC	none
CC(C)C[C@@H]1COc2cc(N(C)CCO)ccc2S(=O)(=O)N1	none (no result: TIM10 inh, Mdm2-MdmX inh, tim23-1 inh, tim10-1 inh)
COc1ccc(-c2csc(C(O)c3ccc(OC)cc3)n2)cc1 (stereo unspecified)	none (no result: TIM10 inh, Mdm2-MdmX inh, tim23-1 inh, tim10-1 inh)
O=C(NNC(=S)Nc1ccc(Br)cc1)c1ccc(N2CCOCC2)c([N+](=O)[O-])c1	tim10-1 inh 44 | tim10-1 confirm inactive
O=C(NC1=NCCS1)C1CCN(S(=O)(=O)c2ccc(Cl)cc2)CC1	none
O=C(Nc1nc2ccc(Cl)cc2s1)c1ccco1	tim10-1 inh 40 | tim10-1 confirm inactive
CCCC(=O)N1CCCC1(C)C(=O)Nc1ccc(OC(F)F)cc1 (stereo unspecified)	none (no result: TIM10 inh, Mdm2-MdmX inh, tim23-1 inh, tim10-1 inh)
CCOC(=O)c1c(NC(=O)CN2C(=O)NC(C)(c3ccc(OC(F)F)cc3)C2=O)sc(C)c1C (stereo unspecified)	tim10-1 inh 43 | tim10-1 confirm inactive
CC(C)(C)n1nnnc1C(c1cccs1)N(Cc1cccnc1)Cc1ccccc1Cl (stereo unspecified)	none
COc1cccc(-c2cc(C(=O)Nc3cc(OC)c(OC)c(OC)c3)no2)c1	tim10-1 inh 51 | tim10-1 confirm 42
Cc1ccc(-n2c(=O)c3ccc(C(=O)NCc4ccco4)cc3n(Cc3ccccc3C#N)c2=O)cc1	none
O=C(NCc1ccco1)C1C(=O)Nc2ccccc2C(=O)N1C1CCCCC1 (stereo unspecified)	none (no result: TIM10 inh, Mdm2-MdmX inh, tim23-1 inh, tim10-1 inh)
Brc1ccc(C2Nc3cccc4cccc(c34)N2)o1	tim10-1 inh 42 | tim10-1 confirm 29
C/C(=N\NC(=S)NC(C)C)c1ccc(-n2ccnc2)cc1	tim10-1 inh 43 | tim10-1 confirm inactive
CC(=O)N[C@@H]1C=C[C@@H](CC(=O)NCc2ccc(Cl)cc2)O[C@@H]1CO	none (no result: TIM10 inh, Mdm2-MdmX inh, tim23-1 inh, tim10-1 inh)
COc1ccc(Cl)c(-c2cc(C(=O)Nc3ccc(F)cc3)[nH]n2)c1	none (no result: TIM10 inh, Mdm2-MdmX inh, tim23-1 inh, tim10-1 inh)
COc1ccccc1-c1nnc2sc(C3CCCCC3)nn12	tim10-1 inh 43 | tim10-1 confirm inactive
Cc1cccc(C(CC(=O)N2CCCC2)c2ccccc2)c1O (stereo unspecified)	none
c1ccc(Nc2cccc(Nc3ccccc3)c2)cc1	tim10-1 inh 54 | tim10-1 confirm 76
N=c1c(S(=O)(=O)c2ccccc2)cc2c(=O)n3ccccc3nc2n1CCCN1CCOCC1	none
CC(C)N(Cc1ccccc1)S(=O)(=O)c1ccc(-n2cccn2)cc1	none (no result: TIM10 inh, Mdm2-MdmX inh, tim23-1 inh, tim10-1 inh)
Cc1nn(-c2cccc(Cl)c2)c2c1C(c1ccncc1)C(C#N)=C(N)O2 (stereo unspecified)	none
Cc1cccc(NS(=O)(=O)c2cc(C(=O)OCC(=O)Nc3cc(C)on3)ccc2C)c1	none
Cc1ccccc1CC1(CO)CCCN(C(=O)c2cc(Cl)ccc2F)C1 (stereo unspecified)	tim10-1 inh 42 | tim10-1 confirm 32
O=C(c1ccc(Cl)c(Cl)c1)N1CCC(=O)N([C@H](COCc2ccc(Cl)cc2)Cc2ccccc2)CC1	none (no result: TIM10 inh, Mdm2-MdmX inh, tim23-1 inh, tim10-1 inh)
CCN(CC)S(=O)(=O)c1ccc(NC(=O)Cc2cccs2)cc1	tim10-1 inh 45 | tim10-1 confirm inactive
COc1ccc(CC(=O)Nc2nc(-c3ccccc3)c(C(C)=O)s2)cc1OC	tim10-1 inh 48 | tim10-1 confirm inactive
COc1ccc(N2CCN(C(=O)c3cc(-c4ccc(F)cc4)[nH]c3C)CC2)cc1	tim10-1 inh 42 | tim10-1 confirm 40
Cc1csc(-c2cc(C(=O)NCc3ccc(F)cc3)n[nH]2)c1	none (no result: TIM10 inh, Mdm2-MdmX inh, tim23-1 inh, tim10-1 inh)
